Shown are actives, neighbours in structure and some others; about 1.1% of the full set was active somewhere.
VLA-4 inh – inhibition in human VLA-4 binding assay, primary screen, VLA-4 allosteric modulator project, MLPCN library, flow cytometry, VLA-4 expressing cells; Integrin alpha-4 (Homo sapiens), P13612; ligand binding flow cytometry; inhibition, % (about 7 µM as worked out from the volumes in the protocol); 330,000 compounds, 0.2% hits; AID 2557, 2010; in the data active = inhibition above about 50%
MEP2 TOR yeast – modulators of MEP2-GFP levels in yeast, primary screen, S. cerevisiae, multiplex flow cytometry, MLPCN library | S. cerevisiae MEP2-GFP strain, 3 h; 100% = DMSO control level | GFP response vs DMSO, % at 10 µM | 330,000 compounds, 0.51% hits | AID 2016, 2009;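 active = GFP response versus DMSO above a set limit, roughly screen mean plus 3 SD, cut at about 180% in these data; inconclusive = fewer than 70 cells counted for a yeast strain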;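 also: median GFP fluorescence of the barcode-gated MEP2-GFP cells per well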
CIT2 TOR yeast – modulators of CIT2-GFP expression in yeast, primary screen, S. cerevisiae, GFP fusion, multiplex flow cytometry, MLPCN library. GFP response vs DMSO, % at 10 µM. AID 2029, 2009. S. cerevisiae CIT2-GFP strain, 3 h; 100 means same as DMSO wells. 320,000 compounds, 0.065% hits;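 active = GFP response relative to DMSO above a set limit, near the screen mean plus 3 SD, cut at about 150% in these data; inconclusive = Fewer than 70 cells measured for a yeast strain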;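 also: ratio of well median GFP fluorescence to mean of DMSO wells on the plate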
RPL19A TOR yeast – RPL19A-GFP expression modulators in yeast, primary screen, cell-based, S. cerevisiae, multiplex flow cytometry, MLPCN; S. cerevisiae RPL19A-GFP strain, 3 h; hits give low values; percent response vs DMSO, % at 10 µM; 330,000 compounds, 0.3% hits; AID 2025, 2009;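 active = percent response vs DMSO below 50%; inconclusive = fewer than 70 events counted for the yeast strain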;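 also: median channel GFP fluorescence of the barcoded RPL19A-GFP strain; lower means less RPL19A-GFP as with rapamycin TOR inhibition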
LAP4-GFP MLPCN – modulators of LAP4-GFP expression in yeast, primary screen, S. cerevisiae, multiplex flow cytometry, MLPCN library. GFP response vs DMSO, % at 10 µM. 320,000 compounds, 0.34% hits. AID 2023, 2009. 3 h; median GFP as percent of DMSO wells;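 active = GFP response vs DMSO above a set limit, about the screen mean plus 3 SD, cut at about 150% in these data; inconclusive = under 70 cell events counted for the yeast strain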
AGP1 TOR yeast – modulators of AGP1-GFP expression in yeast TOR pathway, primary screen, cell-based, multiplex flow cytometry, S. cerevisiae, MLPCN library | GFP response vs DMSO, % at 10 µM | 320,000 compounds, 0.02% hits | 3 h; GFP as percent of DMSO wells;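 active = GFP response relative to DMSO above a set limit, near screen average plus 3 SD, cut at about 150% in these data; inconclusive = fewer than 70 cells counted for the yeast strain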;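 also: median GFP channel fluorescence of the gated AGP1 strain per well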
Numbers stand for hits; – = inactive; ? = inconclusive; · = no result shown; [ ] = another dose, or the depositor's remark.

SMILES	VLA-4 inh	MEP2 TOR yeast	CIT2 TOR yeast	RPL19A TOR yeast	LAP4-GFP MLPCN	AGP1 TOR yeast
CCC1C(=O)N(c2nc(C)cc(C)n2)N=C1C (centres undefined)	–	179.6[may fluoresce violet]	?	14.8[may fluoresce violet]	–	?
O=C(NCc1cc(C(F)(F)F)ccc1Cl)c1cccc2c1C(=O)c1ccc(Cl)cc1S2(=O)=O	–	–	–	–	–	–
CCOc1ccccc1NC1=C(Cl)C(=O)N(c2ccc(OC)cc2)C1=O	–	–	–	–	–	–
O=C(Nc1nnc(S(=O)(=O)N2CCCCC2)s1)c1ccc(Cl)cc1	–	–	–	–	–	–
CC(C)CNC(=O)c1nc(-c2ccccc2)n(-c2ccccc2)n1	–	515[may fluoresce violet]	?	20[may fluoresce violet]	–	?
COc1ccc(NC(=O)c2ccccc2N2C(=O)C3C4C=CC(C5CC45)C3C2=O)c(OC)c1 (centres undefined)	–	–	–	–	–	–
O=C(OCCN1CCOCC1)c1ccc(Cl)cc1Cl	–	–	–	–	–	–
CCc1nnc(NS(=O)(=O)c2ccc(N/C=C\C(=O)c3cccc(OC)c3)cc2)s1	–	269.7[may fluoresce violet]	?	–	–	?
CCOc1ccc(NC(=S)N2CCC(C(N)=O)CC2)cc1	–	–	–	–	–	–
CCOc1ccc(OCC)c(S(=O)(=O)n2ccnc2C)c1	–	–	–	–	–	–
O=C(NCCCN1CCOCC1)C1CCN(S(=O)(=O)c2cccc(C(F)(F)F)c2)CC1	–	–	–	–	–	–
CC(C(=O)Nc1ccccc1)C(=O)Nc1ccccc1	–	–	–	–	–	–
N#Cc1c(NC(=O)/C=C/C(=O)O)sc2c1CCN(Cc1ccccc1)C2	–	367.3[may fluoresce violet]	?	22.6[may fluoresce violet]	–	?
COc1ccc(C(C(=O)NCC2CCCO2)N(C(=O)CNC(=O)c2cccs2)c2ccc(C)cc2)cc1OC (centres undefined)	–	–	–	–	–	–
COC(=O)c1ccc(CSc2nc3scc(-c4cccs4)c3c(=O)[nH]2)o1	–	178[may fluoresce violet]	?	39[may fluoresce violet]	–	?
O=C(Nc1ccccc1N1CCCCC1)c1cc(S(=O)(=O)N2CCOCC2)ccc1Cl	–	–	–	–	–	–
O=C(CCC1CCCN(C(=O)c2cc3ccccc3o2)C1)NCc1ccc(F)c(F)c1 (centres undefined)	–	–	–	–	–	–
CCN(CC)C(=O)c1cccc(NC(=O)c2cc(C3CC3)nc3c2cnn3C(C)C)c1	–	–	–	–	–	–
CCOC(=O)C1CCCN(C(=O)c2ccc(-c3ccc([N+](=O)[O-])cc3)o2)C1 (centres undefined)	–	–	–	–	168.6	–
OC1(c2ccc(F)cc2)CSC(=Nc2cccnc2)N1Cc1ccco1 (centres undefined)	–	–	–	–	197.3	–
Cn1nc(C(=O)NNC(=O)c2ccc(Cl)c(S(N)(=O)=O)c2)c2ccccc2c1=O	–	–	–	–	–	–
Cc1cc(/C=C(\C#N)C(=O)Nc2ccccc2)c(C)n1-c1ccc2c(c1)OCO2	–	–	–	–	–	–
CCC(C)c1c(O)nc(SCC(=O)N2CCCCCC2)[nH]c1=O (centres undefined)	–	–	–	–	–	–
C=CCC[C@H](Cc1ccc(F)cc1)C(=O)OC[C@@H](C)NC(=O)[C@@H](CC=C)CC(=O)N[C@H](CO)Cc1ccccc1	–	–	–	–	–	–
C/C(=N\NC(=O)c1nonc1N)c1cccs1	–	233	–	–	–	–
SMILES	VLA-4 inh	MEP2 TOR yeast	CIT2 TOR yeast	RPL19A TOR yeast	LAP4-GFP MLPCN	AGP1 TOR yeast
Cc1ccc2c(c1)/C(=C/c1ccc(F)cc1)C(=O)N2	–	–	–	–	152.9	–
COc1cc(SC)ccc1C(=O)Nc1nc2ccccc2[nH]1	–	–	–	–	–	–
CN1CCc2c(sc3c2C(=O)NC(/C=C\c2ccccc2)N3)C1 (centres undefined)	–	673.0[may fluoresce violet]	?	–	–	–
CC(NC(=O)c1ccc([N+](=O)[O-])o1)C12CC3CC(CC(C3)C1)C2 (centres undefined)	–	?	?	16.1[may fluoresce violet]	–	?
C=CCn1c(SCC(=O)NC(=O)NCC(C)C)nnc1C1CCCCC1	–	527.1[may fluoresce violet]	·	–	–	–
O=C(C[C@H]1C/C=C\CCC(=O)OC[C@H]2CCCN2C1=O)NCCO	–	–	–	–	–	–
CN1CCc2c(sc3c2C(=O)NC(c2cccs2)N3)C1 (centres undefined)	–	–	–	–	–	–
COc1ccc(C2C3=C(CCCC3=O)N(CC(=O)O)C3=C2C(=O)CCC3)cc1Cl	–	501.9	–	45.9	–	–
CCOc1ccc2c(c1)c(C(C)=O)c(C)n2-c1ccccc1	–	628[may fluoresce violet]	?	35[may fluoresce violet]	–	·
COCCNCC(O)CON=C1c2ccccc2-c2ccccc21 (centres undefined)	–	–	?	48[may fluoresce violet]	–	–
CCCCCN(C(=O)CCC(=O)OCCOc1ccccc1Cl)c1c(N)n(CCCC)c(=O)[nH]c1=O	–	–	–	–	–	–
CCOC(=O)Cc1c(C)c2c(C)[nH]nc2oc1=O	–	327.6[may fluoresce violet]	?	22.9[may fluoresce violet]	–	?
COc1cccc(C(=O)NCC(=O)N2CCC3(CC2)NCCc2[nH]cnc23)c1OC	–	–	–	–	–	–
C=C(C(=O)Oc1ccccc1C(C)(C)C)c1ccccc1	54.9	–	–	–	–	–
Cc1noc(NS(=O)(=O)c2ccc(NC(=O)c3cc4ccccc4o3)cc2)c1C	–	–	–	–	–	–
O=C(Cc1cccc2ccccc12)Nc1ccccc1	–	234.7[may fluoresce violet]	?	46.5[may fluoresce violet]	–	?
O=C(Cc1ccc(NC2=NC3CS(=O)(=O)CC3S2)cc1)NCc1ccc(Cl)cc1 (centres undefined)	–	–	–	–	–	–
CCc1ccc2nc3nc(C)cc(C)c3c(N)c2c1	–	384[may fluoresce violet]	?	32[may fluoresce violet]	–	?
CSc1nc(C)c(CCOCc2ccccc2)c(=O)[nH]1	–	233.3[may fluoresce violet]	?	–	–	?
O=C(CSc1nc2ccccc2o1)Nc1nc2ccc(Br)cc2s1	–	214[may fluoresce violet]	?	–	–	–
COc1ccc(-c2nc(CS(=O)CC(=O)NCc3ccc4c(c3)OCO4)c(C)o2)cc1OC (centres undefined)	–	–	–	–	–	–
COc1ccc(/C=N/NC(=O)C2(C)NC(C)(C)Cc3ccccc32)cc1 (centres undefined)	–	239.0	–	–	158.4	160.1
